In the library only some 1.6% were active in any assay of this set; here they are far more common.
KCNQ2 pot: potentiators of rat KCNQ2 potassium channel; Potassium voltage-gated channel subfamily KQT member 2 (Rattus norvegicus), O88943; CHO-K1 KCNQ2, FluxOR thallium flux fluorescence; stronger effect = higher value; B-score at 10 µM; actives 0.54% (n = 310,000); AID 2239, 2010;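 active = fluorescence ratio B-score at least 3 SD of library B-scores, with initial fluorescence B-score within 3 of them, cut at about 5.3 in these data; same plate scores as AID 2156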;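 note: B-score of peak minus minimum over baseline fluorescence ratio after K+ and Tl+ stimulus; positive B-score means potentiation of KCNQ2 with more thallium influx and brighter signal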
Target sequence (O88943 whole entry, looked up): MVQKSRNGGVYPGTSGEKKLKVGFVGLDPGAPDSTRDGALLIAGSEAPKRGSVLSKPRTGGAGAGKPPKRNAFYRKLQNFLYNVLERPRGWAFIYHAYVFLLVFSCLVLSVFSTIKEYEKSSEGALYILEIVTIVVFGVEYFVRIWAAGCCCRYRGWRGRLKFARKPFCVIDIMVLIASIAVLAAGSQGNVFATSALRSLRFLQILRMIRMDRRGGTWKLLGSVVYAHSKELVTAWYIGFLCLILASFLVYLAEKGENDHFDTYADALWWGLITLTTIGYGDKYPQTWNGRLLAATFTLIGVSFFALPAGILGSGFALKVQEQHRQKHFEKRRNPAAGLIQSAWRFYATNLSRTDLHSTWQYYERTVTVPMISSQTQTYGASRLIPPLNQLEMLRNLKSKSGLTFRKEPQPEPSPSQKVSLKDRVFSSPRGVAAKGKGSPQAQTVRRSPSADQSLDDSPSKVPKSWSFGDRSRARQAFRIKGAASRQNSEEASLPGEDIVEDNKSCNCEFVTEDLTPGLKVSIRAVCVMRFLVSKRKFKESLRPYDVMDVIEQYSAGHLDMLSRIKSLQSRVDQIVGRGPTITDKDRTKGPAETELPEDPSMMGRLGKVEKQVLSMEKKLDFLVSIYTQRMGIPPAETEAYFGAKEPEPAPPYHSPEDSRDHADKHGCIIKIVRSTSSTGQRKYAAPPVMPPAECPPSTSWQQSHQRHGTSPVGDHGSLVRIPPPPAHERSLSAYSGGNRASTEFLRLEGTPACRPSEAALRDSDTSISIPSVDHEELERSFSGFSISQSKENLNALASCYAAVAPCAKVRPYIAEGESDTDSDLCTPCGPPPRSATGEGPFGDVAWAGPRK
KCNQ2 inh: rat KCNQ2 potassium channel inhibitors, primary screen, cell-based, CHO-K1, FluxOR thallium flux, B-score; AID 2156, 2009; 20 min; stronger effect = lower value; actives 1.1% (n = 310,000); Potassium voltage-gated channel subfamily KQT member 2 (Rattus norvegicus), O88943; B-score at 10 µM;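 active = fluorescence ratio B-score at most minus 3 library SDs, with starting brightness B-score within 2 library SDs, cut at about -5.5 in these data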
KCNQ2 inh conf: rat KCNQ2 potassium channel inhibitors, confirmation, cell-based, thallium flux; shares compounds with KCNQ2 inh; KCNQ2-expressing cells, inhibition; stronger effect = lower value; activity change, negative = inhibition, % at 10 µM; actives 57% (n = 1,000); AID 493025, 2011;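 note: 0% = vehicle wells and values are ratio percent relative to vehicle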
KCNQ1 spec: human KCNQ1 channel inhibition, counter-screen for KCNQ2 inhibitor project, cell-based, FluxOR thallium flux. AID 493026, 2011. actives 15% (n = 1,000). KCNQ1-expressing cells, FluxOR thallium flux fluorescence; stronger effect = lower value. activity change, negative = inhibition, % at 10 µM. shares compounds with KCNQ2 inh;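 active = activity change at least 3 SD of negative controls below their mean in both duplicate wells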;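 note: CHO cells stably transfected with KCNQ1 and depolarized by potassium stimulus; peak minus minimum fluorescence over baseline after thallium addition; 0% = vehicle negative control and -100% = blank without thallium stimulus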
CHO parental ctr: thallium flux change in parental CHO cells, counter-screen for KCNQ2 inhibitor project | shares compounds with KCNQ2 inh | stronger effect = lower value | activity change, % at 10 µM | actives 14% (n = 1,000) | AID 493029, 2011;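 note: 0% = vehicle negative controls with stimulus buffer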
KCNQ2 patch conf: rat KCNQ2 channel inhibitors, confirmation, cell-based, automated patch clamp, single concentration; shares compounds with KCNQ2 inh; KCNQ2-expressing cells, automated patch clamp current; calls only at 10 µM; actives 49% (n = 550)
Kir21 confirm: mouse Kir2.1 channel blockers, retest, confirmation, cell-based, FluxOR thallium flux, duplicate | shares compounds with KCNQ2 pot | Kir2.1-expressing cells, FluxOR thallium flux fluorescence; stronger effect = lower value | Tl flux remaining, % of negative control (stronger effect = lower value), % at 10 µM | actives 41% (n = 2,300) | AID 2032, 2009;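 active = Primary-screen hit whose thallium flux fell at least 3 control SD below untreated wells in both duplicates, with normal baseline fluorescence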;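 note: 0% = blank wells without stimulus and 100% = stimulated no-compound controls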
HEK293 ctr: parental HEK293 activity in Kir2.1 inhibitor counter-screen. shares compounds with KCNQ2 pot. actives 19% (n = 2,300). parental HEK293 cells, FluxOR thallium flux fluorescence; 0% = unstimulated blank wells. AID 2105. FluxOR signal as % of negative control (100 = no effect), % at 10 µM;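 active = dye signal at least 3 control SD above or below untreated wells in both duplicates, raw fluorescence within 3, either direction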;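 note: percent is based on the flux ratio of peak minus minimum fluorescence over baseline F0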
Active calls of the source: *; i = inactive; nt = not tested or not shown; + = active, no number. Unless noted, the rule behind the calls is not given here.

SMILES	KCNQ2 pot	KCNQ2 inh	KCNQ2 inh conf	KCNQ1 spec	CHO parental ctr	others
Cc1cc(C)cc(NS(=O)(=O)c2ccc(-c3cnc(C4CC4)o3)cc2)c1	nt	i	nt	nt	nt
O=c1oc(-c2ccccc2)nc2c1C1(CCCCC1)Cc1ccccc1-2	-8.67	-8.67*	i	i	i
CCOC(=O)c1c(NC(=O)CN2CCN(C(=O)c3ccco3)CC2)sc2c1CCCC2	0.34	i	nt	nt	nt	Kir21 confirm=i;HEK293 ctr=i
CCOC(=O)c1c(CSc2ccccc2)n(C)c2ccc(O)c(CN3CCOCC3)c12	nt	i	nt	nt	nt
O=C1CC2c3ccccc3C1C1C(=O)N(CCc3ccccc3)C(=O)C21 (centres undefined)	1.66	i	nt	nt	nt
COc1ccccc1Nc1nc(NCC2CCCO2)c2ccccc2n1 (centres undefined)	nt	i	nt	nt	nt	Kir21 confirm=28.5%*;HEK293 ctr=i
Cc1cccc(OCc2nnc(SC(C)C(=O)O)n2-c2ccccc2)c1 (centres undefined)	0.47	i	nt	nt	nt
CN1\C(=C/C=C/C=C/C=[N+](C)C)C(C)(C)c2ccccc21	-9.69	-9.69*	-48.0%*	-36.5%*	-35.5%*	KCNQ2 patch conf=+;Kir21 confirm=11.5%*;HEK293 ctr=i
CN(CC(=O)Nc1ccccc1Cl)C(=O)Cn1cc(C(F)(F)F)cc(Cl)c1=O	0.61	i	nt	nt	nt
CN1CCN(c2cc(-c3ccccc3)nc3cc(-c4ccc(F)cc4)nn23)CC1	nt	i	nt	nt	nt
COc1ccccc1CNC(=O)COC(=O)c1ccccc1SCC(=O)N1CCCC1	nt	i	nt	nt	nt
COc1cccc(Nc2nc(NCC3CCCO3)c3ccccc3n2)c1 (centres undefined)	-10.1	-10.1*	i	i	i	Kir21 confirm=17.5%*;HEK293 ctr=i
CCOc1ccc(Nc2cc(C)nc3ccc(C)cc23)cc1	nt	i	nt	nt	nt
O=C(c1ccc(Cl)cc1)N(Cc1ccco1)C1CCS(=O)(=O)C1 (centres undefined)	0.19	i	nt	nt	nt
CCCCOc1ccc(C(=O)NCC(=O)NCC(c2ccc(OC)cc2)N2CCCC2)cc1 (centres undefined)	nt	i	nt	nt	nt
Cc1cccc(-n2nc3c(c2NC(=O)C2CC2)CS(=O)(=O)C3)c1C	nt	i	nt	nt	nt
CCCn1c(NCc2c[nH]c3ccccc23)nc2ccccc21	-7.94	-7.94*	-27.5%*	i	i	KCNQ2 patch conf=+;Kir21 confirm=42.5%*;HEK293 ctr=i
Cc1ccc(NC(=O)C(Nc2cccc(C)c2)c2ccccc2)cc1 (centres undefined)	-7.44	-7.44*	-28.0%*	i	i	KCNQ2 patch conf=i
O=C(Nc1ccccc1N1CCOCC1)c1cc(-c2ccco2)nc2ccccc12	-7.02	-7.02*	-54.0%*	-54.5%*	-50.0%*	KCNQ2 patch conf=+
O=[N+]([O-])c1ccccc1COc1ccc(Cl)c2cccnc12	nt	i	nt	nt	nt
Cc1cc(-n2c(C)cc(C(=O)CCl)c2C)no1	0.13	i	nt	nt	nt
CN(CC(CC(=O)Nc1nncs1)c1ccccc1)S(=O)(=O)c1ccc(Br)cc1 (centres undefined)	0.35	i	nt	nt	nt
N#C/C(=C/C=C/c1ccccc1)C(=O)Nc1ccccc1	nt	i	nt	nt	nt
COc1ccc(-c2[nH]ncc2CN2CCC(C(=O)N3CCOCC3)CC2)c(F)c1	1.73	i	nt	nt	nt
CCN1CCN(c2oc(COc3ccc(Cl)cc3)nc2C#N)CC1	nt	i	nt	nt	nt
SMILES	KCNQ2 pot	KCNQ2 inh	KCNQ2 inh conf	KCNQ1 spec	CHO parental ctr	others
O=c1ncc(F)c[nH]1	nt	i	nt	nt	nt
COc1ccc(-n2c(COc3ccccc3)nnc2SCc2ccc(C#N)cc2)cc1	0.05	i	nt	nt	nt
Cc1csc(Nc2nc(N)c(C(=O)Nc3ccccc3)o2)n1	nt	i	nt	nt	nt
Cc1nc(Sc2ccccc2)c(C#N)cc1-c1ccccc1	-9.35	-9.35*	i	i	i
Cc1ccc(OCC(=O)N2CCc3ccccc3C2)c(C)c1	-7.82	-7.82*	-30.0%*	i	i	KCNQ2 patch conf=+
Cc1ccc(-n2c(=S)[nH]c3sc4c(c3c2=O)CCC4)cc1	1.97	i	nt	nt	nt
COc1ccc(/C(O)=C2/C(=O)C(=O)N(c3ccccn3)C2c2cccc(Cl)c2)cc1 (centres undefined)	0.88	i	nt	nt	nt
COc1ccc(C(C)=O)cc1CN1C(=O)NC(c2ccccc2)(c2ccccc2)C1=O	nt	i	nt	nt	nt
COc1ccc(C(=O)OC2CCN(c3ncc(C(F)(F)F)cc3Cl)CC2)cc1	-8.67	-8.67*	i	i	i
CN(c1ccc(OCC(=O)Nc2nc3ccccc3s2)cc1)S(=O)(=O)c1ccccc1	nt	i	nt	nt	nt
Cc1cc(-c2ccc(C(C)C)c(S(=O)(=O)N3CCN(c4ccccc4)CC3)c2)on1	nt	i	nt	nt	nt
CCOc1ccc(S(=O)(=O)N(C)CC(=O)N2CCN(CC)CC2)cc1	0.79	i	nt	nt	nt
c1ccc(Cc2nc3ccccc3n2Cc2ccccc2)cc1	-8.06	-8.06*	-46.0%*	-44.5%*	-36.5%*	KCNQ2 patch conf=i;Kir21 confirm=64.0%*;HEK293 ctr=77.0%*
Cc1nnc(SCC(=O)NC2CCCCCC2)n1C(C)C	0.79	i	nt	nt	nt
COc1ccc(C(=O)Nn2c(SCC(=O)c3ccccc3)nc3ccccc3c2=O)cc1	nt	i	nt	nt	nt
Cc1ccc(OCC(=O)Nc2ccccc2N2CCOCC2)c(C)c1	-7.42	-7.42*	i	i	i	Kir21 confirm=61.0%*;HEK293 ctr=i
COc1ccccc1NC(=O)C1CC(C)OC1=O (centres undefined)	nt	i	nt	nt	nt
CCOc1c(C)cnc2c1c(=O)n(Cc1ccccc1Cl)c(=O)n2C	nt	i	nt	nt	nt
CCc1ccc(-c2cn3c(n2)SCC3)cc1	nt	i	nt	nt	nt
Cc1cccc(Nc2nc(N)nc(CN3CCN(C)CC3)n2)c1	0.06	i	nt	nt	nt
Cc1cc(C)n(-c2nc(SCCN(C)C)c3c4c(sc3n2)CCCC4)n1	-8.89	-8.89*	-30.0%*	-31.0%*	i	KCNQ2 patch conf=i;Kir21 confirm=i;HEK293 ctr=i
Cc1cc(OCC(=O)N(C)C2CCCCC2)cc(C)c1Cl	-7.43	-7.43*	-43.0%*	-46.5%*	-37.5%*	KCNQ2 patch conf=+
O=C(CC(=O)N/N=C/c1c(Cl)cccc1Cl)NCc1cccnc1	1.99	i	nt	nt	nt
O=C(COC(=O)C1CCN(c2ccc(C(F)(F)F)cn2)CC1)NCCc1ccccc1	1.92	i	nt	nt	nt
